Source: PubChem BioAssay
Pf growth 48h: Primary qHTS for delayed death inhibitors of the malarial parasite plastid, 48 hour incubation | P. falciparum luciferase growth in erythrocytes, 48 h | Potency, µM (series often up to 28.7 µM), for the others: at the highest dose activity change, negative = inhibition, hits mostly inhibitors | hit rate 5.9% among 310,000; note: potency is the fitted concentration of half-maximal effect; % is set by controls: 0 for no effect and ±100 for the full control effect
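Cell-based growth assay: transgenic P. falciparum expressing firefly luciferase, cultured in red cells within RPMI 1640 containing 0.5% w/v Albumax, 24 mM bicarbonate and gentamycin. A drop in luciferase activity indicates inhibition.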
Shiga inhibitor: A qHTS for Small Molecule Inhibitors of Shiga Toxin; Vero cells, Shiga toxin protein synthesis inhibition reporter; inhibition, % at 38.7 µM; hit rate 9.2% among 290,000; in the data active = inhibition mostly above about 28%, no sharp cut-off; inactive = mostly below about 43%; note: 0% is about no effect
NS1 function inh: qHTS Assay for Inhibitors of Influenza NS1 Protein Function | Potency, µM (doses to about 46.1 µM), for inactives: at the top dose activity, positive = more growth | hit rate 0.4% among 270,000 | AID 2326, 2010; calls by dose curve; note: potency is the fitted concentration of half-maximal effect; actives are rising curves; nearly all actives have a fitted effect of over 50% in size
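Read-out: OD600 growth recovery of NS1-expressing budding yeast. Cells grown overnight at 30C in -URA glucose medium, washed, resuspended and diluted 1:100 in 2% galactose assay medium, pH 6.0. Same strain lacking NS1 served as positive control.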
Pf growth 96h: Primary qHTS for delayed death inhibitors of the malarial parasite plastid, 96 hour incubation. P. falciparum luciferase reporter growth, 96 h. Potency, µM (series often up to 28.7 µM), inactives show at the highest dose activity change, negative = inhibition, hits mostly inhibitors. hit rate 6.9% among 320,000; note: potency is the fitted concentration of half-maximal effect; % is set by controls: 0 for no effect and ±100 for the full control effect
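P. falciparum expressing integrated firefly luciferase grown in erythrocytes (2% hematocrit, 0.05% parasitemia final) with compounds for 96 hours at 37 C, 5% CO2. Growth inhibition read as loss of luminescence after adding luciferase detection reagent.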
Sm TGR block: qHTS Assay for the Inhibitors of Schistosoma Mansoni Peroxiredoxins; Potency, µM (top dose mostly 114 µM), without a hit: at the top dose activity change, negative = inhibition, actives largely listed as inhibitors; purified TGR, DTNB reduction, TNB absorbance 405 nm; hit rate 3% among 360,000; Schistosoma mansoni thioredoxin glutathione reductase (TGR), Q962Y6; note: potency is the fitted concentration of half-maximal effect; % is set by controls: 0 for no effect and ±100 for the full control effect; nearly all actives have a fitted effect of over 60% in size
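TGR 20 nM + NADPH 100 uM (dispensed conc.), cpd preinc 15 min RT; start with NADPH (500 uM addition) then DTNB (15 mM addition). Kinetic TNB absorbance, 405 nm filter. Four-parameter Hill fit across titration.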
Cycloheximide cs: Cycloheximide Counterscreen for Small Molecule Inhibitors of Shiga Toxin; cell reporter, cycloheximide protein synthesis inhibition counterscreen; max response, %; hit rate 12% among 300,000; in the data active = max response mostly above about 13%, no sharp cut-off; inactive = mostly below about 14%; note: read at 38.3 µM for the half of the compounds with a filed dose; 0% is about no effect
* marks the source's active call; other numbers are inactive results; ? = inconclusive; · = no result given; [ ] = dose if it differs, or a comment. Rows were chosen to be rich in hits. Some 21% of all compounds tested hit in one or more screens of this group. Unless noted, calls come from the whole dose curve; as a rule, active = well fitted curve in the direction sought with a large enough effect; inconclusive = small, poorly fitted or top-dose-only effect, or another doubt; inactive = no such curve, though single readings can be large; an effect the other way counts as inactive or inconclusive.

SMILES	Pf growth 48h	Shiga inhibitor	NS1 function inh	Pf growth 96h	Sm TGR block	Cycloheximide cs
COc1cccc(NC(=O)CSC2=C(C#N)C(c3ccco3)C3=C(CCCC3=O)N2)c1 (stereo unspecified)	-21.1%	92.4*	-4.0%	134.0%	-33.6%	36.3*
O=C(O)c1cccc(N/N=C/c2ccc(OC(F)(F)F)cc2)c1	335.9%	137.7*	2.2%	?	6.6%	77.1*
COc1ccc(-c2cc(C(F)(F)F)n3nc(C(=O)Nc4sc5c(c4C(=O)OC(C)C)CCC(C)C5)cc3n2)cc1 (stereo unspecified)	·	·	·	·	0.2%	·
O=C(c1ccc(CS(=O)(=O)c2ccccc2)o1)N1CCC2(CC1)OCCO2	17.7%	-3.9	23.8%	-3.6%	22.4µM*	-5.7
O=C(Nc1ccc(F)c(Cl)c1)N1CC=C(c2c[nH]c3ccccc23)CC1	·	·	·	·	-5.1%	·
CN1/C(=C/C(=O)C2CCC2)Sc2ccccc21	152.8%	138.8*	-69.9%	3.0%	0.0%	56.6*
CCCCC(=O)Nc1cccc(NC(=O)c2cccc([N+](=O)[O-])c2)c1	-34.5%[1.15 µM]	-2.8	0.6%	26.5%[5.75 µM]	7.1%	-7.1
O=C(NCCCn1ccnc1)c1cc2nc(-c3ccc(Br)cc3)cc(C(F)(F)F)n2n1	?	-15.3	-7.4%	4.15µM*	-5.6%	-5.5
Cc1cccc(NC(=S)N/N=C/c2ccc([N+](=O)[O-])s2)c1	?	32.4*	-139.4%	?	0.0%	18.9
Cc1cc(/C=C2\SC(=S)NC2=O)c(C)n1C	7.3%	-6.9	-105.7%	16.3%	?	-3.3
CCOC(=O)c1ccc(NC(=S)Nc2ccccn2)cc1	35.4%	39.8*	?	16.0%	-9.8%	26.5*
Cc1ccc2c(c1)cc(C(=O)NCc1ccccc1)n2C	0.2%	-2.1	-9.6%	-8.6%	16.9%	10.1
Cc1cc(NC(=O)c2ccco2)ccc1NC(=O)Cc1cccs1	61.5%	31.6*	2.3%	6.57µM*	-5.6%	19.6*
CCCc1ccc(-c2ccc(C(=O)Oc3ccc(Br)cc3)cc2)nc1	·	·	·	·	0.0%	·
CCC1COC(Cn2cncn2)(c2ccc(Cl)cc2Cl)O1 (stereo unspecified)	·	-3.3	·	·	·	-6.9
CC1CCN(C(=O)C(NS(=O)(=O)c2cccc3nsnc23)C(C)C)CC1 (stereo unspecified)	-9.3%	-2.3	12.6%	-12.2%	-1.1%	-2.3
CSc1ccccc1OCc1cc(C(=O)NCCc2nc(C)cc(C)n2)no1	?	43.0*	-2.9%	6.9%	-0.9%	24.0*
CCC(C(=O)NCc1ccccc1)n1ncn2c(cc3occc32)c1=O (stereo unspecified)	·	·	·	·	-12.3%	·
CN(C)c1ccncc1C(=O)Nc1ccc(F)cc1F	130.7%	2.0	-0.9%	?	9.2%	0.2
Cc1ccc(NC(=O)CSc2ccccc2)cc1S(=O)(=O)N1CCCCC1	?	·	·	?	-0.1%	·
CCOc1ccc(NC(=O)CN(C)C(=O)c2ccccc2Cc2ccccc2)cc1OCC	11.7µM*	·	·	?	-2.2%	·
O=C(NC(NC(=S)Nc1ccc(Cl)cc1)C(Cl)(Cl)Cl)c1ccco1 (stereo unspecified)	10.4µM*	-12.0	19.6%	20.5%	?	-3.3
CCN(C(=S)Nc1ccccc1F)C1CCCCC1	?	10.1	0.7%	-19.9%	4.9%	-1.5
COc1cc(/C=C2\SC(N)=NC2=O)ccc1OCC(=O)Nc1ccccc1C	5.86µM*	·	·	5.22µM*	2.5%	·
COc1cc(/C=C2\SC(N)=NC2=O)cc(Cl)c1O	56.2%	·	0.2%	?	5.6%	-1.3
SMILES	Pf growth 48h	Shiga inhibitor	NS1 function inh	Pf growth 96h	Sm TGR block	Cycloheximide cs
COc1ccc(C(=O)N/N=C/c2ccc(OC(=O)c3ccccc3)cc2)cc1	14.6%	19.0	-38.6%	72.4%	-0.1%	-0.8
Cc1ccc(OCC(=O)Oc2cccc(C)c2C)cc1	41.0%	·	-2.9%	11.7µM*	-2.3%	-1.0
O=C(CCCN1C(=O)c2cccnc2C1=O)Nc1ccc(F)cc1Cl	10.0%	-4.4	-2.0%	?	-4.6%	-1.2
CCCCCCCCc1nc(SC(C)C(=O)O)n[nH]1 (stereo unspecified)	43.3%	59.4	·	?	5.1%	2.8
CCOc1ccc(NC(=O)CN2C(=O)CSC(C)C2=O)cc1 (stereo unspecified)	2.7%	112.7*	·	31.9%	1.2%	40.9*
CC(=O)c1ccc(N2CCN(C(=O)c3cc4c(C)nc5ccccc5c4o3)CC2)cc1	5.1%	-8.2	7.0%	?	2.4%	-1.5
CCC(C)c1ccc(O)c(NC(=O)c2cccnc2)c1 (stereo unspecified)	·	-15.3	-106.9%	?	-7.3%	-1.9
O=C(CSc1nc2ccccc2o1)N/N=C/c1ccc(C(=O)O)cc1	58.4%	19.8	3.6%	56.1%	11.4%	5.9
COc1ccc(CCNC(=O)c2ccc3nc(-c4ccco4)c(-c4ccco4)nc3c2)cc1OC	?	-16.5	16.8%	·	3.16µM*	6.0
CCCNC(=O)c1oc2ccc3c(c2c1C)C=CC(C)(C)O3	42.7%	75.6*	-3.7%	42.3%	4.0%	49.3*
Cc1cccc(-n2c(C)cc(C(=O)NC3CCCCC3)c2C)c1	?	85.1*	15.2%	?	1.4%	94.1*
CC(C)(C)Nc1nc(N)nc(Cl)n1	21.3%	-7.3	1.8%	30.7%	-10.9%	-2.7
COc1cc2ccccc2cc1C(=O)N1CC(C)CC(C)C1 (stereo unspecified)	0.329µM*	-8.6	-15.3%	0.294µM*	5.0%	-3.0
O=C(CCCn1c(SCc2ccccc2F)nc2ccccc2c1=O)NCC1CCCO1 (stereo unspecified)	6.57µM*	-5.6	·	1.6%	0.0%	-4.8
Cc1c(/C=N/NC(=O)c2ccc3c(c2)OCO3)cnn1C	1.9%	31.5	-0.9%	8.8%	5.7%	10.6
CC(=O)c1ccc(NC(=O)c2sc(-n3nc(C)c(CCC(C)C)c3C)nc2C)cc1	·	·	·	·	-0.8%	·
CCOC(=O)CNC(=O)c1sc2nc(C)cc(C)c2c1N	30.5%	45.7	7.1%	19.3%[5.75 µM]	4.7%	15.9
Cc1sc2ncnc(N3CCC(C(=O)Nc4ccc(Br)cc4Br)CC3)c2c1C	?	·	·	?	-1.4%	·
O=C(CSc1ncc(S(=O)(=O)c2ccc(Br)cc2)c(=O)[nH]1)NCc1ccccc1Cl	·	·	·	·	3.8%	·
COc1ccccc1C(=O)Nc1ncc2c(n1)CC(c1ccco1)CC2=O (stereo unspecified)	?	-4.7	-5.8%	13.2%	20µM*	1.1
COc1ccc(NC(c2ccc(F)cc2)c2nnc(-c3ccccc3Cl)o2)cc1Cl (stereo unspecified)	·	·	·	·	-0.7%	·
COCC(=O)N1CCC(Oc2ccc(C(=O)N3C[C@@H](C)O[C@@H](C)C3)cc2)CC1	-3.0%	9.5	13.6%	?	39.8µM*	8.5
c1ccc(-c2csc(-c3ccncc3)n2)cc1	?	55.0*	-10.6%	?	-3.1%[57.1 µM]	30.7*
COc1cc2c(cc1OC)C(COc1ccc3c(C)cc(=O)oc3c1)N(C(=O)c1ccc(C)c(C)c1)CC2 (stereo unspecified)	·	·	·	·	6.8%	·
Cc1ccc(NC(=S)N/N=C2\CC3CC=CC23)c(C)c1 (stereo unspecified)	-1.6%	56.1	·	?	-27.1%	20.1*
